“And” between values parts separate entries of the source, which are not always exact repeats. Equal values may be shown once. Inconclusive results are not listed. The source made the active and inactive calls. The call rests on the fitted dose curve; in most records, active means well fitted curve in the direction sought with a large enough effect; inconclusive means small, poorly fitted or top-dose-only effect, or another doubt; inactive means no such curve, though single readings can be large; an effect the other way counts as inactive or inconclusive.

Assay [1] is described as follows: qHTS of pediatric cancer cell lines to identify multiple opportunities for drug repurposing: Primary screen for Rh18 cells (AID 1347102). Further: nearly all actives have a fitted effect of over 65% in size. Further: potency means the concentration at half of the fitted maximal effect. In outline:
(§1)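 Cells (500-1,000/well) rested 5 h, then received compounds for 48 h; metabolically active cells were measured by CellTiter-Glo luminescence. Final concentrations spanned up to 46 µM (MIPE, 11-point) or 0.59 nM-46 µM (NPC, 8-point) in primary screens, 11-point in follow-ups.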

The nature of assay [2]: qHTS of pediatric cancer cell lines to identify multiple opportunities for drug repurposing: Primary screen for OHS-50 cells (AID 1347103). Further: nearly all actives have a fitted effect of over 40% in size. Further: potency means the concentration at half of the fitted maximal effect. In outline: as §1
On the technique in general: In qHTS, concentration-response curves come from the screen itself.

Assay [3] can be described thus: qHTS of pediatric cancer cell lines to identify multiple opportunities for drug repurposing: Primary screen for RD cells (AID 1347104). Further: nearly all actives have a fitted effect of over 55% in size. Further: potency means the concentration at half of the fitted maximal effect. Summed up: (§2)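 Following a 5-hour attachment period, cells at 500-1,000/well received compounds and were cultured for 48 hours. CellTiter-Glo was added and luminescence read to estimate viable, metabolically active cells.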
The nature of assay [4]: qHTS of pediatric cancer cell lines to identify multiple opportunities for drug repurposing: Primary screen for MG 63 (6-TG R) cells (AID 1347105). Further: nearly all actives have a fitted effect of over 50% in size. Summed up: as §2
Assay [5] in a line: qHTS of pediatric cancer cell lines to identify multiple opportunities for drug repurposing: Primary screen for control Hh wild type fibroblast cells (AID 1347106).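 Further: series mostly up to about 46 µM; a drop in luminescence marks cytotoxicity and a rise apparent proliferation; nearly all actives have a fitted effect of over 55% in size.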 Summed up:
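Viability after 48 h compound treatment at 37C, 500-1,000 cells/well, read as ATP luminescence with CellTiter-Glo. Primary screens used 11-point (MIPE, 0.78 nM-46 µM) or 8-point (NPC, 0.59 nM-46 µM) final concentrations; follow-up screens used 11-point dilutions.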

The nature of assay [6]: qHTS of pediatric cancer cell lines to identify multiple opportunities for drug repurposing: Primary screen for Rh30 cells (AID 1347107). Further: series mostly up to about 46 µM; nearly all actives have a fitted effect of over 75% in size. In outline:
as §1

Assay [7] in a line: qHTS of pediatric cancer cell lines to identify multiple opportunities for drug repurposing: Primary screen for Rh41 cells (AID 1347108).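 Further: series mostly up to about 46 µM; luminescence drop marks cytotoxic hits; nearly all actives have a fitted effect of over 70% in size.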 Summed up:
as §2

Consider `CCN[C@H]1C[C@H](C)S(=O)(=O)c2sc(S(N)(=O)=O)cc21`, for which the Potency result in assay [1], in assay [2], in assay [3], in assay [4], in assay [5] and in assay [6] was “inactive” each time. Moreover, the Potency entry in assay [7] is “inactive”.

For `O=C(O)c1cc(=O)[nH]c(=O)[nH]1`, the Potency entry in assay [1], in assay [2], in assay [3], in assay [4], in assay [5] and in assay [6] was “inactive” in each case. For the same compound, in assay [7], the Potency entry is “inactive”.

On to `N[C@@H](C(=O)N[C@@H]1C(=O)N2C(C(=O)O)=C(Cl)CS[C@H]12)c1ccccc1`, for which the Potency entry in assay [1], in assay [2], in assay [3], in assay [4], in assay [5] and in assay [6] was “inactive” in each case. Moreover, in assay [7], the Potency entry is “inactive”.

Take `CC(=O)Oc1ccccc1C(=O)Nc1ncc([N+](=O)[O-])s1`: the Potency in assay [1] was 42.9 µM (active); in assay [2] it was 22.2 µM (active); in assay [3] it was 42.9 µM (active) and 23.7 µM (active). Also, the Potency result in assay [4] and in assay [5] was “inactive” throughout.

Take `Nc1ccc(S(=O)(=O)Nc2ccccn2)cc1`: the Potency entry in assay [1], in assay [2], in assay [3], in assay [4], in assay [5] and in assay [6] was “inactive” throughout. The Potency entry in assay [7] is “inactive”.

On to `CN(CCOc1ccc(CC2SC(=O)NC2=O)cc1)c1ccccn1` (centres undefined), for which the Potency entry in assay [1], in assay [2], in assay [3], in assay [4], in assay [5] and in assay [6] was “inactive” each time. In addition, in assay [7], the Potency entry is “inactive”.

On to `COc1ccccc1OCC(O)COC(N)=O` (centres undefined), for which the Potency result in assay [1], in assay [2], in assay [3], in assay [4], in assay [5] and in assay [6] was “inactive” throughout. For the same compound, the Potency result in assay [7] was “inactive”.

Regarding `O=C(O)CSCC(=O)NC1CCSC1=O` (centres undefined), the Potency entry in assay [1], in assay [2], in assay [3], in assay [4], in assay [5] and in assay [6] was “inactive” each time. Moreover, the Potency result in assay [7] is “inactive”.

Regarding `CCN(CC)CCn1c(=O)c(Cc2ccc(OC)cc2)nc2ccccc21`, the Potency result in assay [1], in assay [2], in assay [3], in assay [4], in assay [5] and in assay [6] was “inactive” each time. Besides, in assay [7], the Potency entry is “inactive”.

For the compound `OCc1ccc(-c2nn(Cc3ccccc3)c3ccccc23)o1`, the Potency result in assay [1], in assay [3], in assay [4], in assay [5] and in assay [6] was “inactive” each time. Besides, in assay [2], the Potency is 1.72 µM (active).

On to `CC(=O)CC(c1ccccc1)c1c(O)c2ccccc2oc1=O` (centres undefined), for which the Potency entry in assay [1], in assay [2], in assay [3], in assay [4], in assay [5] and in assay [6] was “inactive” each time. Further, in assay [7], the Potency entry was “inactive”.

Consider `COc1ncnc(NS(=O)(=O)c2ccc(N)cc2)c1OC`, for which the Potency result in assay [1], in assay [2], in assay [3], in assay [4], in assay [5] and in assay [6] was “inactive” in each case. Also, the Potency entry in assay [7] was “inactive”.

Take `CC(C)(Sc1cc(C(C)(C)C)c(O)c(C(C)(C)C)c1)Sc1cc(C(C)(C)C)c(O)c(C(C)(C)C)c1`: the Potency entry in assay [1], in assay [2], in assay [3], in assay [4], in assay [5] and in assay [6] was “inactive” each time. Besides, the Potency result in assay [7] is “inactive”.

On to `CN1CCN(c2c(F)cc3c(=O)c(C(=O)O)cn4c3c2OCN4C)CC1`, for which the Potency entry in assay [1], in assay [2], in assay [3], in assay [4], in assay [5] and in assay [6] was “inactive” throughout. The Potency entry in assay [7] is “inactive”.

`CCn1cc(C(=O)O)c(=O)c2cc(F)c(N3CCNCC3)nc21`: the Potency entry in assay [1], in assay [2], in assay [3], in assay [4], in assay [5] and in assay [6] was “inactive” throughout. Besides, the Potency entry in assay [7] is “inactive”.

Regarding `Cc1noc(NS(=O)(=O)c2ccc(N)cc2)c1C`, the Potency entry in assay [1], in assay [2], in assay [3], in assay [4], in assay [5] and in assay [6] was “inactive” each time. The Potency entry in assay [7] is “inactive”.

As to `COCCCOc1cc(C[C@@H](C[C@H](N)[C@@H](O)C[C@H](C(=O)NCC(C)(C)C(N)=O)C(C)C)C(C)C)ccc1OC`, the Potency result in assay [1], in assay [2], in assay [3], in assay [4], in assay [5] and in assay [6] was “inactive” each time. Also, the Potency entry in assay [7] is “inactive”.

Take `COc1c(N2CCNC(C)C2)c(F)cc2c(=O)c(C(=O)O)cn(C3CC3)c12` (centres undefined): the Potency entry in assay [1], in assay [2], in assay [3], in assay [4], in assay [5] and in assay [6] was “inactive” each time. Moreover, in assay [7], the Potency entry is “inactive”.

On to `C[C@]12C=CC(=O)C=C1CC[C@@H]1[C@@H]2C(=O)C[C@@]2(C)[C@H]1CC[C@]2(O)C(=O)CO`, for which the Potency entry in assay [1], in assay [2], in assay [3], in assay [4], in assay [5] and in assay [6] was “inactive” in each case. Besides, in assay [7], the Potency result was “inactive”.

On to `Cc1nnc(C(=O)NC(C)(C)c2nc(C(=O)NCc3ccc(F)cc3)c(O)c(=O)n2C)o1`, for which the Potency result in assay [1], in assay [2], in assay [3], in assay [4], in assay [5] and in assay [6] was “inactive” throughout. In addition, in assay [7], the Potency result is “inactive”.

For the compound `C#CCN[C@@H]1CCc2ccccc21`, the Potency entry in assay [1], in assay [2], in assay [3], in assay [4], in assay [5] and in assay [6] was “inactive” each time. The Potency entry in assay [7] is “inactive”.

Take `CC1(C)[C@H](C(=O)O)N2C(=O)C[C@H]2S1(=O)=O`: the Potency result in assay [1], in assay [2], in assay [3], in assay [4], in assay [5] and in assay [6] was “inactive” in each case. Also, in assay [7], the Potency result was “inactive”.

As for `CCOC(=O)c1ccc(OC(=O)CCCCCN=C(N)N)cc1`, the Potency result in assay [1], in assay [2], in assay [3], in assay [4], in assay [5] and in assay [6] was “inactive” each time. Moreover, the Potency result in assay [7] was “inactive”.

With `CNC1CCCN(c2c(F)cc3c(=O)c(C(=O)O)cn(C4CC4)c3c2OC)C1` (centres undefined), the Potency entry in assay [1], in assay [2], in assay [3], in assay [4], in assay [5] and in assay [6] was “inactive” throughout.

These data come from PubChem BioAssay (NCATS).
